Experimental data published in PMC4336329 (PLoS ONE, 2015).
The whole screen tested about 310,000 compounds, of which about 14,000 (4.5%) showed an effect of 50% or more. Effects have a minus sign here. Shown is part of a subset that was picked to be rich in strong results.

The compounds below were run against human ether-à-go-go-related gene (hERG) potassium channel (human, UniProt Q12809) (assay: primary screen, population patch clamp on CHO cells stably expressing hERG; higher = less effect of the substance).
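Further: peak tail current of the secondary pulse compared with the same well before compound.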

Sequence of human ether-à-go-go-related gene (hERG) potassium channel (Q12809 whole entry, looked up): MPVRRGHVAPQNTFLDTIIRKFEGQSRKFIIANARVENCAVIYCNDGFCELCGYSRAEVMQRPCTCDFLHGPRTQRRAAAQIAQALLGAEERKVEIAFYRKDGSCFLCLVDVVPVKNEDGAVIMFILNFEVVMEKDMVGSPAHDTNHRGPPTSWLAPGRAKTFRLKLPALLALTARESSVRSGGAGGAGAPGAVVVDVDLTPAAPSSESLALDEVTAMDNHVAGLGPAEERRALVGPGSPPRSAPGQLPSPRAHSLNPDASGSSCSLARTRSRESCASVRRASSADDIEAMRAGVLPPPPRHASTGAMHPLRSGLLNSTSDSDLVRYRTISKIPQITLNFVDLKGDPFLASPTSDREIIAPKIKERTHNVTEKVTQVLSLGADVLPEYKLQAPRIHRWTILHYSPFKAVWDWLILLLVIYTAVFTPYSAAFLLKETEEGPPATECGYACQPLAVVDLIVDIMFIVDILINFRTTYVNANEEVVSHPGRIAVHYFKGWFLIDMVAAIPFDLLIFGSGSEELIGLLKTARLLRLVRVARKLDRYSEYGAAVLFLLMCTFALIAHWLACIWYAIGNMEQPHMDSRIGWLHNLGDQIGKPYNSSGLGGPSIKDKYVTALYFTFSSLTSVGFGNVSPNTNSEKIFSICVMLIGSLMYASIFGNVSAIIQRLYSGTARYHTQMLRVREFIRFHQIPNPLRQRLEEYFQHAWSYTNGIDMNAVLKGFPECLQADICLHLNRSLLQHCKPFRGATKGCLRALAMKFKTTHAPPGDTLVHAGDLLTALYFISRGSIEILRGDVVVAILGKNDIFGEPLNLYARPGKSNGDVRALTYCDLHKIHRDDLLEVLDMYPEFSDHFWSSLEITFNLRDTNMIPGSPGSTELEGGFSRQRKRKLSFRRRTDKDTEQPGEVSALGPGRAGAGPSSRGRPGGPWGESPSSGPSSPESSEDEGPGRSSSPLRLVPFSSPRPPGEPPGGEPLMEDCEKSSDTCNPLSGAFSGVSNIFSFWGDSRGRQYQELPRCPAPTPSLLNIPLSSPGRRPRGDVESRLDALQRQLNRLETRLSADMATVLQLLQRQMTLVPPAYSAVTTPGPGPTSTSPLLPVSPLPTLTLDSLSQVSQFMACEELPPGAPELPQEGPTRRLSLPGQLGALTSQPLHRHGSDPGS

SMILES	hERG current change (%, negative = inhibition) at 10uM
Cc1ccccc1-n1c(-c2ccco2)nc2ccccc2c1=O	1.78%
O=C(NCCCn1ccnc1)c1cc(-c2ccc(Br)cc2)on1	-51.6%
Cc1c(Br)c(=O)oc2c(Br)c(O)ccc12	19.9%
Cc1ccc(-c2csc(NC(=S)NC(=O)c3cc4ccccc4o3)n2)cc1	7.09%
Cc1ccc(S(=O)(=O)Nc2ccc(SC(F)F)cc2)c(C)c1	10.3%
COc1ccc(OC)c(/C=N/NC(=O)c2cnccn2)c1	1.45%
Cc1ccc(-n2ncc3c2ncn2c(C)nnc32)cc1C	-10.5%
CN(C)CCCN(C(=O)C1COc2ccccc2O1)c1nc2ccc(F)cc2s1.Cl (stereo not drawn)	-75.4%
Cc1onc(-c2ccccc2)c1C(=O)N/N=C/c1ccc(O)c([N+](=O)[O-])c1	9.34%
COC(=O)CCCC1=CC2=CC(=O)C(C)(OC(=O)c3cccs3)C(=O)C2=CN1CCc1c[nH]c2ccccc12 (stereo not drawn)	15%
O=S(=O)(Nc1c(O)ccc2ccccc12)c1cccc2ccccc12	6.79%
O=C(O)c1ccc(CS(=O)(=O)c2c(Cl)cccc2Cl)o1	19%
C=CCn1c(SCC(=O)N2CCOCC2)nc2ccccc2c1=O	-28.4%
S=C(Nc1ccc(Cl)cc1)NC1CCN(Cc2ccccc2)CC1	-39.9%
O=C(c1ccc(N2CCN(S(=O)(=O)c3ccccc3)CC2)c([N+](=O)[O-])c1)N1CCOCC1	-35.1%
COc1cc2c(cc1OC)C(c1ccccc1Cl)N(C)CC2 (stereo not drawn)	1.73%
CCC(C)[C@H](NC(=O)NC1CCCc2ccccc21)C(=O)O (stereo partly drawn)	20.6%
CCOc1ccc(OCC)c(S(=O)(=O)N2CCC(C)CC2)c1	-29.4%
O=C(CCC1CCCN(Cc2cccc(Cl)c2)C1)NCc1ccccc1F (stereo not drawn)	-50.9%
Cc1ccccc1NC(=O)NNC(=O)OC(C)(C)C	-6.37%
CCOCCCn1c(SCC(=O)Nc2cc(OC)ccc2OC)nc2ccccc2c1=O	-55.7%
O=c1[nH]c(CN2CCN(S(=O)(=O)c3ccccc3C(F)(F)F)CC2)nc2sc3c(c12)CCCC3	10.9%
CC(C)Cc1nc(S(=O)(=O)c2ccc(Cl)cc2)c(N2CCOCC2)o1	-6.14%

SMILES	hERG current change (%, negative = inhibition) at 10uM
O=C(N[C@@H](Cc1ccccc1)C(=O)NC1CCCCC1)c1ccco1	6%
O=C(O)c1ccc(NC(=O)c2cccc(C(=O)Nc3ccc(C(=O)O)cc3)c2)cc1	7.31%
COC(=O)C1=C(C)N(Cc2ccccc2)C(=O)/C1=C\c1ccco1	2.06%
COc1cc(Nc2c3c(nc4ccccc24)CCCC3)cc(OC)c1OC	-65.9%
O=C(c1ccco1)c1cn(Cc2ccccc2)c2ccccc12	-6.75%
Cc1cc(CN(C)C(=O)c2ccc(OC3CCN(CCc4ccccc4)CC3)cc2)on1	-74.1%
CC(C)Oc1ccc(C(=O)O)cc1	16.5%
COCCSc1ccccc1C(=O)N1CCN(c2ccccc2OC)CC1	8.73%
OC(CN1CCN(Cc2ccccc2)CC1)c1ccccc1 (stereo not drawn)	-30.3%
COc1cccc(Cn2c(=O)c3[nH]cnc3n(-c3ccccc3C)c2=O)c1	-1.8%
COc1ccc(CN2CCC(=O)N([C@H](CO)CC(C)C)CC2)cc1	-2.62%
COc1cccc(N2CCN(C(=O)c3nc4nc(C)cc(C)n4n3)CC2)c1	7.28%
CCC(=O)c1ccc(N2CCN(C(=O)c3cccc(F)c3)CC2)c(F)c1	-41.6%
O=C1C2CCCCN2C(=O)N1CCCCN1CCN(c2cccc(Br)c2)CC1 (stereo not drawn)	-61.4%
Cc1onc(-c2ccccc2Cl)c1C(=O)N1CCN(c2ncccn2)CC1	2.45%
C=CCNC(=O)/C(=C/c1ccc(Br)cc1)NC(=O)c1ccccc1OC	-45.9%
Cc1ccc(N2C(=O)C(CC(=O)Nc3cccc(F)c3)N(C3CC3)C2=O)cc1 (stereo not drawn)	-7.13%
COc1cccc(CC(=O)Nc2nc3ccccc3[nH]2)c1	10.7%
COc1ccc(C2=NN(CN3C(=O)C(=O)c4ccccc43)C(c3ccc(OC)cc3)C2)cc1 (stereo not drawn)	9.84%
COc1ccc(CNCCc2ccc3c(c2)OCO3)c(OC)c1OC.O=C(O)C(=O)O	-29.9%
Cc1cccc(N2CCN(C(=O)CNC(=O)c3ccccc3)CC2)c1C	-30.6%
COc1ccc(CCNC(=O)C(=O)NCc2ccc(C)cc2)cc1OC	-1.57%
O=C(c1ccc(Cl)cc1)C1CCCN(C2CCSCC2)C1 (stereo not drawn)	-78.9%

SMILES	hERG current change (%, negative = inhibition) at 10uM
CCN(CC)S(=O)(=O)c1ccc2c(c1)nc(SCC(=O)N1CCOCC1)n2-c1ccccc1OC	-31.1%
O=C(C1=C[C@@H](C2CCCCC2)C[C@@H](OCc2ccc(CO)cc2)O1)N1CCOCC1	-23.9%
CN(C)CCN(C(=O)c1ccc2ccccc2c1)c1nc2c(F)cccc2s1.Cl	-10.2%
O=C1Nc2ccccc2Oc2cc([N+](=O)[O-])cc(Oc3ccccc3)c21	-24.5%
CCOc1nc(Nc2ccc(OC)cc2)nc(N2CCOCC2)n1	-4.52%
CC(C)=CCN1CCN(Cc2nc(C(C)C)cs2)CC1CCO (stereo not drawn)	-12.9%
CC(=O)c1ccc(OCC(O)CN2CCN(CCO)CC2)cc1.Cl (stereo not drawn)	9.1%
COc1ccc(NS(=O)(=O)c2cc(NC(=O)C3CC3)ccc2N2CCCCC2)cc1	9.99%
O=[N+]([O-])c1ccc(/C=N/N2CCN(Cc3ccccc3)CC2)cc1	-56.3%
Cc1ccc(-c2noc(CSc3nnc(-c4ccccc4)n3C)n2)cc1	-3.5%
Cc1ccc(N2CC(C(=O)OCC(=O)c3ccc([N+](=O)[O-])cc3)CC2=O)cc1 (stereo not drawn)	-26.8%
CCc1ccc2c(CSc3nnnn3C)cc(=O)oc2c1	-68.1%
O=C(COC(=O)c1ccc([N+](=O)[O-])o1)Nc1cccc(S(=O)(=O)N2CCOCC2)c1	-19.4%
CNc1nc(-c2ccc(OC)cc2)c(-c2ccc(OC)cc2)s1	-12.7%
C=CCNCC(=O)NN=C(c1ccccc1)c1ccccc1	-68.5%
Cc1ccc(C)c2[nH]c(=O)c(CN(CC3CCCO3)C(=S)NCc3ccco3)cc12 (stereo not drawn)	-24.3%
Cc1ccc(CSc2ncnc3c2cnn3-c2ccc(C)cc2)cc1	30.7%
CC(C)c1ccc(S(=O)(=O)N2CCN(CC(=O)Nc3ccc(Cl)cc3F)CC2)cc1	-15.9%
COc1ccc(/C=C(/NC(=O)c2ccccc2)C(=O)NCc2ccco2)cc1	27%
O=C(Cc1ccc(Cl)cc1)Nc1ccccc1N1CCN(C(=O)c2ccccc2)CC1	-72.1%
COC(=O)c1ccc(N2CCN(CC(=O)c3ccc(-c4ccccc4)cc3)CC2)c([N+](=O)[O-])c1	8.75%
CC1(C)C/C(=N\NC(=S)Nc2ccccc2F)c2cc(O)ccc2O1	-18.8%
CCCCNC(=O)C1CCN(C/C(C)=C/c2ccccc2)CC1.O=C(O)C(=O)O	-63%

SMILES	hERG current change (%, negative = inhibition) at 10uM
Oc1ccc(C2=Nn3c(nnc3-c3ccco3)SC2)cc1O	0.591%
CCOC(=O)N1CCN(S(=O)(=O)c2ccc3c4c(cccc24)C(=O)N3)CC1	-14.5%
O=C(CSc1nc2ccccc2o1)NC1CCCC1	16.5%
CCOC(=O)N1CCN(C(=O)c2ccc(OCC)cc2)CC1	-28.3%
Cn1cc(C(=O)c2ccccc2)cc1-c1nc2ccccc2n1C	-41.9%
O=C(CN1CCC(n2nnc3cc(F)ccc32)CC1)NCCc1nc2ccccc2[nH]1	-31.6%
Cc1ccc(OCCNC(=O)CCNS(=O)(=O)c2ccc(Br)cc2)cc1	15.7%
O=C(CN(C(=O)c1csnn1)c1cccc2c1CCCC2)NCc1ccc(F)cc1	-57.7%
O=C(CCNC(=O)c1ccc(Cl)cc1)NCC(c1ccco1)N1CCCCC1 (stereo not drawn)	-31%
Cc1cc(C)c(NC2=NS(=O)(=O)c3ccccc32)c(C)c1	-10.9%
O=C(c1cccn2c(=O)c3cc(Br)ccc3nc12)N1CCC2(CC1)OCCO2	-37%
COc1ccc(C2C3=C(CC(C)(C)CC3=O)Oc3ncn(CC(C)C)c(=N)c32)cc1 (stereo not drawn)	-69.1%
CCN(CC)C(=O)C1CCC(CNS(=O)(=O)c2cccc3cccnc23)CC1 (stereo not drawn)	4.52%
CCc1nn(CC(=O)NCCCN(CC)c2cccc(C)c2)c(=O)c2cc3occc3n12	-16.3%
O=C(Nc1ccccc1N1CCN(C(=O)c2ccccc2)CC1)c1ccccc1Cl	-78.8%
CC(C(=O)OCC(=O)c1ccc([N+](=O)[O-])cc1)N1C(=O)C2C3C=CC(C3)C2C1=O (stereo not drawn)	-43%
COc1ccc2cc3cc(C(=O)NCCC(C)C)oc3nc2c1	6.93%
COC(=O)CSc1nc2c(c(=O)[nH]c(=O)n2C)n1CCC(C)C	-3.93%
CCOc1ccc(NC(=O)CN2C(=O)COc3ccc(Cl)cc32)cc1	0.412%
COc1ccc(C(CCN2CCCC2)c2c(OC)cc(OC)c3c(-c4ccccc4)cc(=O)oc23)cc1 (stereo not drawn)	-52.7%
COc1ccc(CCN(Cc2cccs2)S(=O)(=O)c2ccc(-n3cnnn3)cc2)cc1OC	-52.5%
